# The supplement of paper PMC6555819
# Experiments:
# Test in all cases: PBM binding z-score (relative to random genomic background probes); higher = stronger binding; sequences stand for … in GC…GCGATTGACAGCGTAGAATGAAGG
# [1] = test system: FXR:RXRa (NR concentration 270 nM, RXRa partner concentration 90 nM)
# How it was run: (§1)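 Binding z-scores were set against random background probes. The data came from custom Agilent 4×180K protein-binding microarrays carrying double-stranded probes with 34-nt variable regions, incubated 1 h with ligand-free nuclear receptor dimers. Partner-specific antibodies detected binding, and scanned fluorescence was regression-normalized.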
# [2] = test system: LXRa:RXRa (NR concentration 270 nM, RXRa partner concentration 90 nM)
# How it was run: as §1
# [3] = test system: LXRa homodimer (NR concentration 270 nM)
# How it was run: as §1
# [4] = test system: LXRb:RXRa (NR concentration 270 nM, RXRa partner concentration 90 nM)
# How it was run: as §1
# [5] = test system: LXRb homodimer (NR concentration 270 nM)
# How it was run: as §1
# [6] = test system: PPARa:RXRa (NR concentration 270 nM, RXRa partner concentration 90 nM)
# How it was run: as §1
# [7] = test system: PPARg:RXRa (NR concentration 180 nM, RXRa partner concentration 90 nM)
# How it was run: as §1
# [8] = test system: PPARg:RXRa 270nM:90nM, anti-RXR (NR concentration 270 nM, RXRa partner concentration 90 nM)
# How it was run: as §1
# [9] = test system: PPARg:RXRa 30nM:10nM, anti-RXR (NR concentration 30 nM, RXRa partner concentration 10 nM)
# How it was run: as §1
# [10] = test system: PPARg:RXRa 90nM:30nM, anti-RXR (NR concentration 90 nM, RXRa partner concentration 30 nM)
# How it was run: as §1
# [11] = test system: PPARg:RXRa DBDmut IVT, anti-RXR (DBD mutation: RXRa K156A/R161A, NR concentration 270 nM, RXRa partner concentration 90 nM)
# How it was run: as §1
# [12] = test system: PPARg:RXRa IVT, anti-PPARg (NR concentration 270 nM, RXRa partner concentration 90 nM)
# How it was run: as §1
# [13] = test system: PPARg DBDmut:RXRa IVT, anti-PPARg (DBD mutation: PPARg1 K132A/R137A, NR concentration 270 nM, RXRa partner concentration 90 nM)
# How it was run: as §1
# [14] = test system: PPARg DBDmut IVT, anti-PPARg (DBD mutation: PPARg1 K132A/R137A, NR concentration 270 nM)
# How it was run: as §1
# [15] = test system: PPARg homodimer (NR concentration 180 nM)
# How it was run: as §1
# [16] = test system: PXR:RXRa (NR concentration 270 nM, RXRa partner concentration 90 nM)
# How it was run: as §1
# [17] = test system: PXR homodimer (NR concentration 270 nM)
# How it was run: as §1
# [18] = test system: RARa:RXR (NR concentration 270 nM, RXRa partner concentration 90 nM)
# How it was run: as §1
# [19] = test system: RARa homodimer (NR concentration 270 nM)
# How it was run: as §1
# [20] = test system: RARb:RXRa (NR concentration 270 nM, RXRa partner concentration 90 nM)
# How it was run: as §1
Sequence,PBM binding z-score [1],PBM binding z-score [2],PBM binding z-score [3],PBM binding z-score [4],PBM binding z-score [5],PBM binding z-score [6],PBM binding z-score [7],PBM binding z-score [8],PBM binding z-score [9],PBM binding z-score [10],PBM binding z-score [11],PBM binding z-score [12],PBM binding z-score [13],PBM binding z-score [14],PBM binding z-score [15],PBM binding z-score [16],PBM binding z-score [17],PBM binding z-score [18],PBM binding z-score [19],PBM binding z-score [20]
ATCTCTAGGTAACAAGTCCAGTGAAAGAGAGGAC,0.652,0.256,0.362,0.148,0.685,0.632,1.2,1.71,0.317,1.45,3.01,2.6,0.767,1.29,0.367,0.433,0.215,0.195,0.924,0.473
ACTAGTTGGTCAGCCGAGGTCACACACAATTCGG,3.43,3,2.4,3.32,0.882,3.85,2.34,2.6,0.926,2.06,1.8,3.12,0.481,1.14,3.29,5.43,2.13,5,1.82,3.58
TCATATAGGTAATACAGGGGAAAGTCGGCATCTA,1.29,1.31,0.263,1.21,0.513,1.55,1.01,2.49,4.47,3.25,4.42,2.56,1.36,0.581,0.957,0.783,0.581,1.08,0.911,0.566
CGTCCAAGGTCACTGCTAGGTCAGTGAAAGCATT,6.69,5.11,1.49,4.28,0.283,5.14,4.7,5.1,1.92,3.94,3.59,4.59,-0.128,0.266,3.91,4.72,1.09,5.65,0.316,5.42
ATCGAAAGGTCGAAGGTGAGTTTACCCACCCGAA,4.75,3.73,0.479,2.89,0.226,4.78,4.38,4.6,2.08,3.81,0.357,2.21,0.513,0.511,1.48,4.03,1.02,4.05,0.0951,3.85
ATCTCTAGGTGAGACTCAGTTCAGTGAAGAACGC,0.247,0.206,0.00794,0.271,0.0417,0.953,0.798,0.846,0.146,0.412,4.55,3.85,0.96,-0.0812,-0.0769,1.31,0.653,0.361,0.0758,0.707
CCAATTAGTTGACCATAAGGGCAACCGAAGCTCG,0.987,0.336,0.562,0.314,0.402,0.626,0.453,0.425,-0.327,0.254,0.617,0.411,0.198,0.147,1.75,0.497,0.892,0.865,1.38,1.67
CCTCCAAGGTCAGAGAGGTCAGTGAATGCCGAGT,5.62,5.09,2.77,4.43,0.381,4.71,3.2,4.06,1,2.54,2.56,2.91,-0.128,-1.11,3.5,5.94,10.8,4.82,0.862,5.18
CGTCAAAGTTCAACAAAGGTAACGTAAAGCACGC,7.15,6.13,3.38,3.9,1.98,4.83,5.08,5.42,2.27,4.23,0.464,2.37,1.21,0.778,3.04,5.18,3.03,4.08,1.53,5.32
CCGAGAAGGTTATGGGGCATTCAGGCAACGGTGA,1.63,1.52,0.000193,1.24,-0.242,2.89,1.15,1.75,-0.0865,0.883,0.959,1.38,-0.265,-0.895,1.08,0.668,0.111,1.54,-0.0567,2.08
CCTACTGGGCCAAAAAAGTCATTGATGCCGATAA,-0.316,-0.318,-0.289,-0.181,-0.774,0.404,0.271,0.686,-0.0301,0.41,3.32,2.23,-0.158,-0.274,0.205,-0.303,-0.213,-0.0727,-0.0226,0.134
CCTGCTGGGCCATTCAGAGGTCATTGATCATATG,2.79,4.29,6.46,4.01,0.198,3.65,0.755,1.86,0.0618,1.15,0.632,1.28,-1.02,-0.733,1.68,4.82,2.03,4.69,-0.506,3.23
TAGCCTTGGTCATTGGGCCAGTATAGTACGCATC,-0.646,-0.599,-0.698,-0.456,-0.537,-0.217,0.338,0.117,-0.34,-0.429,-0.486,0.545,-0.509,-0.603,-0.625,-0.515,-0.596,-0.324,-0.586,0.69
TATACAGGGTCAACGGCCAGAGTACGAATGTCGA,6.91,5.76,2.15,4.65,2.1,5.54,6.79,6,3.43,5.19,2.91,4.6,4.74,3.03,4.05,3.93,0.74,5.15,1.33,4.52
TTACCAACGTGAAAGGTCGTTGATGCACGCCTTG,1.28,1.48,0.436,1.66,-0.169,2.84,2.46,4.26,2.49,4.17,0.0227,1.04,0.702,-0.158,1.27,2.14,0.445,2.24,0.296,1.66
CCTACTAGGCCAAGGTCATTGATCAGTCAAAGCA,3.42,3.71,2.03,3.21,0.097,4.66,4.96,4.59,2.19,4.42,5.34,4.8,0.0145,0.199,1.67,3.52,1.98,3.68,0.849,3.62
CAAACTAGGTCACGACAGGTCAAAGTCGAATGAC,6.86,7.66,5.39,6.7,0.955,6.08,9.79,7.85,6.54,8.02,8.69,9.13,4.46,5.24,4.07,6.3,0.87,6.14,1.65,5.04
CAGCCCAGGTCAGGGCCAGTATAGGAGGAACGTT,2.46,1.34,-0.516,1.01,-0.951,2.27,0.962,0.716,-0.353,0.469,0.375,1.26,-1.13,-1.33,0.907,0.95,0.194,1.49,-0.138,3.45
CTCGAAAGGTCGGTCGAGGTGAGTATACGGATAA,2.43,1.82,-0.49,1.29,-0.496,2.75,0.678,1.5,0.401,0.892,0.299,1.21,0.0612,-0.418,0.551,3.08,-0.312,2.59,-0.801,3.2
AGAATGAGGTTATACGTAGTTCAGGGAAGAAAGT,2.23,3.06,0.289,1.93,-0.31,3.55,1.85,2.29,0.654,1.49,3.46,2.53,1.03,0.605,0.814,3.07,0.774,2.66,0.46,1.96
AGAATGAGGTGACCAAAGATCAGGGAAACGCTTG,0.916,0.957,-0.26,0.478,-0.291,2.24,2.48,2.2,0.478,1.46,4.37,4.21,0.497,0.08,0.216,0.534,-0.16,0.899,-0.253,1.3
CTCGAAATGTCGGTTGAGGTGAGTATACGGATAA,0.47,-0.279,-0.308,-0.214,0.0912,0.0141,0.0414,0.218,0.0305,-0.0265,-0.0159,0.503,0.298,0.408,0.0152,0.0277,-0.637,0.341,-0.1,0.334
GGTTACGGGTCAAAGGTTATAGCATGAATAGAAT,7.96,5.86,0.937,5.95,0.466,7.09,11.1,9.43,8.67,10.2,3.06,6.69,1.77,1.31,2.81,6.3,0.489,8.27,1.03,4.72
TCGAGCAGGCCAGAGGGTCACTCAAGAGGTACGG,0.628,0.741,-0.581,1.11,-1.33,2.24,1.04,1.6,0.223,1.31,-0.0196,0.342,-0.384,-1.69,0.386,1.76,-0.594,2.13,-0.84,2.19
GCAGACAGGTGAAAGGCAGGTAACTCAGGGTGGC,0.0647,0.0817,-0.103,-0.00398,-0.276,0.899,0.826,0.901,-0.278,0.391,0.331,0.821,-0.179,-1.25,0.447,-0.081,-0.0558,0.332,0.233,0.812
CCTACTAGGCCACGAAAGGTCATTGATTCAGTGA,4.02,5.66,5.5,4.32,0.558,4.84,5.77,5.3,2.35,4.43,6.91,6.28,0.693,0.0553,3.43,5.44,1.96,5.45,2.79,4.06
CCTACTAGGTCATGGTCAGCTAATCTACAGTATG,3.8,2.57,0.658,2.06,0.291,4.33,6.76,5.84,3.38,4.97,7.3,7.42,2.12,1.91,2.59,1.5,0.291,2.45,0.932,3.92
AGAATGAGGTTATAAGTAGATCAGGGAAGAAAGT,1.94,1.59,0.0372,1.73,0.269,2.96,2.67,2.94,1.34,2.45,3.03,2.5,0.674,0.782,1.83,1.47,0.923,1.88,0.571,1.25
AGAATGAGGTAAAGATCAGGGAAACAGAATACAT,0.438,0.311,-0.176,0.517,-0.108,0.991,2,2.05,0.928,1.67,1.72,1.73,1.8,0.935,0.296,0.125,0.151,0.265,0.446,0.258
